Screening results (PubChem BioAssay)
HTT promoter inh – HTT promoter inhibition; HEK293 HTT promoter firefly luciferase reporter, 24 h; Potency, µM (top dose mostly 57.5 µM), for inactives: at the top dose activity change, negative = inhibition, usual class: inhibitors; 48,000 compounds, 0.93% hits; AID 1508623; further: nearly all actives have a fitted effect of over 50% in size
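HEK293 Fluc reporter, 2,500 cells/well, 24 h pre-culture; cpds up to 57.5 uM final, 24 h 37 degrees C; Dual-Glo, 10 min RT; normalized vehicle = 0%, zero RLU = -100%.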
HTT-AS act – activators of huntingtin-antisense promoter activity | HEK293 HTT-AS promoter firefly luciferase reporter, 24 h; response scale: percent change from vehicle, -100% = no light | 48,000 compounds, 0.24% hits | Potency, µM (titrated, usually from 57.5 µM), inactives show top-dose activity change, positive = activation, most hits filed as activators; further: nearly all actives have a fitted effect of over 55% in size
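Quantitative HTS used concentration series of up to 57.5 uM final on HEK293 luciferase reporter cells, 24 h at 37 degrees C. Readout was Dual-Glo firefly luminescence.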
FH mod – Identification of activators of human fumarate hydratase by quantitative high-throughput screening | FH coupled MDH/diaphorase resazurin fluorescence, 15 min | 54,000 compounds, 0.22% hits | Fumarate hydratase, mitochondrial (Homo sapiens), P07954 | AID 1347055, 2019 | Potency, µM (highest dose often 79.9 µM), inactives show at the highest dose activity change, negative = inhibition, hits mostly inhibitors; further: on the % scale 0 is the no-effect control and ±100 the full control effect; the screen sought activators but most active calls are inhibition curves; nearly all actives have a fitted effect of over 45% in size
Target sequence (P07954 whole entry, looked up): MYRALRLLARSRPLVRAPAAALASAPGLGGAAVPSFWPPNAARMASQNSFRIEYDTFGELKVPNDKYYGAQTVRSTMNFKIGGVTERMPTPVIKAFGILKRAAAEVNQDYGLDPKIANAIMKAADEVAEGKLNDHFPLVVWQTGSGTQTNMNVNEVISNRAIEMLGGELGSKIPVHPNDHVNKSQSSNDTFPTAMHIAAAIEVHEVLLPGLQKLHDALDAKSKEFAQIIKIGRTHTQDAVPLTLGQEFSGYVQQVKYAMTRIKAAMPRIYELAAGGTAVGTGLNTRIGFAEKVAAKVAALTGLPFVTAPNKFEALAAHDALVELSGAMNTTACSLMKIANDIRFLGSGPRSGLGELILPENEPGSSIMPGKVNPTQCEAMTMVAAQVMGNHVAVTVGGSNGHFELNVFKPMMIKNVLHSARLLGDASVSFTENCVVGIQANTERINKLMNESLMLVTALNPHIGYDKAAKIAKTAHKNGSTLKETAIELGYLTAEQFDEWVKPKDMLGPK
* = called active by the depositor; ? = inconclusive; . = not tested or not shown; ! = repeats disagree; [ ] = remark or other dose. This is a sample that favours compounds with a hit; in the whole collection about 1.3% have one here. The call rests on the fitted dose curve; in most records, active means well fitted curve in the direction sought with a large enough effect; inconclusive means small, poorly fitted or top-dose-only effect, or another doubt; inactive means no such curve, though single readings can be large; an effect the other way counts as inactive or inconclusive. Potency means the concentration at half of the fitted maximal effect.

SMILES | HTT promoter inh | HTT-AS act | FH mod
Cc1ccc(C)c(N2CCN(C(=O)C3CCCN(Cc4nc(-c5cccc(Cl)c5)oc4C)C3)CC2)c1 (stereo unspecified) | -5.1% | -7.2% | -10.8%
CCOc1ccc(CCNC(=O)CSc2n[nH]c(-c3ccccc3)n2)cc1OCC | 1.5% | -11.9% | 6.31µM*
C=C1[C@H](OC(C)=O)[C@H]2[C@@H](OC(C)=O)C(C)C[C@]2(OC(C)=O)C(=O)[C@H](C)/C=C/C(C)(C)C(=O)[C@H](OC(=O)C(C)C)[C@H]1OC(C)=O (stereo partly specified) | . | . | 2.4%[20.6 µM]
Cc1ccc(NC(=O)c2ccc(F)c(S(=O)(=O)N3CCc4ccccc4C3)c2)cc1F | ? | -27.9% | ?
Cc1ccc(Cl)cc1N1CCN(C(=O)C2CCCN(Cc3nc(-c4cccc(Cl)c4)oc3C)C2)CC1 (stereo unspecified) | 35.5µM* | -46.1% | ?
CCc1ccc(NC(=O)Cn2c(=O)oc3cc(S(=O)(=O)N4CCCCCC4)ccc32)cc1 | ? | -48.8% | -11.3%
Cc1ccc(C)c(NC(=O)n2ncc3cc(Cl)ccc32)c1 | 20.3% | ? | -13.0%
CCCCC(=O)N(c1ccc2oc(C)c(C(C)=O)c2c1)S(=O)(=O)c1ccc(F)cc1C | -40.8% | -28.9% | -5.9%
CC1CCC(=O)CC(O)C(O)CC(=O)O1 (stereo unspecified) | . | . | 6.6%
CCOc1ccc2nc(N(Cc3cccnc3)C(=O)c3cccs3)sc2c1 | 27.6% | ? | -14.6%
CN(C)c1ccnc2sc3c(=O)n(N4CCCCCC4)cnc3c12 | . | . | -2.9%
Cc1ccc(NC(=O)CSc2nnc3[nH]c(=O)cc(-c4ccccc4)n23)cc1Cl | 55.4% | 14.1µM* | -25.3%
O=S(=O)(N=Cc1c(O)ccc2ccccc12)c1cccs1 | 13.2% | 29.0% | -12.2%[53.3 µM]
CCCNC(=O)c1cnn2c(C)c(Cc3c(C)cc(C)cc3C)c(C)nc12 | 5.01µM* | -47.4% | -12.6%
CC(=O)C=C=C1C(C)(C)CC(O)CC1(C)O[C@@H]1O[C@H](CO[C@H]2OC[C@](O)(CO)[C@H]2O)[C@@H](O)[C@H](O)[C@H]1O (stereo partly specified) | . | . | -25.2%[53.3 µM]
CCCOCc1cc(CN2CCN(c3ccccc3OC)CC2)c(O)c2ncccc12 | ? | -34.2% | ?
CN1C(=O)c2ccccc2Sc2ccc(NC(=O)N3CCN(c4ccccc4)CC3)cc21 | 25.1µM* | -61.8% | -17.7%
C=CC1(C)CC(OC(=O)/C(C)=C\COC(C)=O)C(C(=C)C(=O)O)C(O)C1C(=C)CO (stereo unspecified) | . | . | 5.2%[53.3 µM]
CCN(Cc1cc(Nc2nc(C)cn3c(-c4cn[nH]c4)cnc23)sn1)C(C)(C)CO | . | . | -12.6%
CCOc1ccc(NC(=O)Cn2c(=O)oc3cc(S(=O)(=O)N4CCC(C)CC4)ccc32)cc1 | 10µM* | -48.7% | -11.2%
COc1ccccc1CNC(=O)C(=O)NCC(c1cccnc1)N1CCN(c2ccc(F)cc2)CC1 (stereo unspecified) | ? | -46.2% | -6.0%
CCCCNC(=O)c1cnn2c(C)c(Cc3c(C)cc(C)cc3C)c(C)nc12 | ? | -59.1% | -20.9%
O=c1[nH]c(=S)[nH]c(-c2ccccc2)c1Cc1c(O)ccc2ccccc12 | . | . | 20µM*
Cc1ccc(-c2noc(-c3cccnc3NCc3ccco3)n2)cc1 | 61.7% | ? | -19.7%
O=C(Nc1nc2cccc(-c3ccc(CN4CCS(=O)(=O)CC4)cc3)n2n1)C1CC1 | 25.3% | 24.3µM* | 9.9%
SMILES | HTT promoter inh | HTT-AS act | FH mod
COc1ccccc1Nc1ncc2c(n1)CCN(CC(C)C)C2 | 28.6% | 12.6µM* | 0.8%
CCOC(=O)c1ccc(N2C(=O)c3n[nH]c(-c4cccs4)c3C2c2ccc(CC)cc2)cc1 (stereo unspecified) | 20µM* | -81.1% | ?
O=C(/C=C/c1ccccc1)OC[C@]12O[C@H]1[C@@H](O)[C@@H]1C=CO[C@@H](O[C@@H]3O[C@H](CO)[C@@H](O)[C@H](O)[C@H]3O)[C@@H]12 | . | . | 0.2%[53.3 µM]
COC(=O)COc1ccc2oc(-c3ccc(OC)cc3)cc(=O)c2c1 | 75.7% | ? | -5.8%
Cc1nn2c(=O)cc(COC(=O)c3cccc(NC(=O)COc4ccccc4C)c3)nc2s1 | 3.16µM* | -89.6% | ?
CCC1CN(C(=O)N2CCC(C(=O)N3CCN(c4cccc(C)c4C)CC3)CC2)c2ccccc2O1 (stereo unspecified) | 20µM* | -45.6% | ?
Cc1cccc(N2CCN(S(=O)(=O)c3csc(C(N)=O)c3)CC2)c1C | 14.1µM* | -57.1% | -11.5%
O=[N+]([O-])c1cccc2c(Br)[nH]nc12 | . | . | -23.6%[53.3 µM]
CC1(C)C[C@@H]2[C@H](C1)[C@@]1(C)C[C@]13C(O)OC[C@]3(O)[C@H]2O (stereo partly specified) | . | . | 0.0%
Nc1ncnc2c1ncn2[C@H]1O[C@H](CO)[C@@H](O)[C@@H]1O | . | . | 10.9%[162 µM]
Cc1cccc(N2CCN(S(=O)(=O)c3ccc4c(c3)C(C(C)C)C(=O)N4)CC2)c1C (stereo unspecified) | 12.6µM* | -86.1% | ?
COc1ccc(-c2nc(SCC(=O)Nc3ccc4c(c3)OCCO4)c(-c3ccccc3)[nH]2)cc1 | ? | -8.0% | ?
CC(O)C/C=C/C=C/C(=O)OC1C=C2COC(=O)C2(O)C2(C)CCCC(C)(C)C12 (stereo unspecified) | . | . | -4.3%[53.3 µM]
CC(O)C(O)/C=C/C=C/C(=O)O[C@@H]1C=C2COC(=O)[C@]2(O)[C@@]2(C)CCCC(C)(C)C12 (stereo partly specified) | . | . | 0.6%[53.3 µM]
Cc1ccc(NC(=O)c2cc(S(=O)(=O)NCCC3=CCCCC3)ccc2F)cc1F | 11.2µM* | -89.8% | ?
CC1CCC2(NC1)OC1CC3C4CC=C5CC(O[C@@H]6O[C@H](CO)[C@@H](O[C@@H]7O[C@@H](C)[C@H](O)[C@@H](O)[C@H]7O)[C@H](O)[C@H]6O[C@@H]6O[C@@H](C)[C@H](O)[C@@H](O)[C@H]6O)CCC5(C)C4CCC3(C)C1C2C (stereo partly specified) | . | . | 5.7%[20.6 µM]
CC(O)C1NC(=O)C2CCCN2C1=O (stereo unspecified) | . | . | 7.1%
CC(=O)Nc1ccc(NS(=O)(=O)c2cc(Br)cc3c2N(C(=O)C2CC2)CC3)cc1 | -13.5% | -21.1% | ?
COCCc1ccccn1 | -2.1% | -10.9% | 2.1%[53.3 µM]
CCCCNc1ncc(C(=O)NCc2ccc(-n3ccnc3)cc2)c(NC2CCC(O)CC2)n1 (stereo unspecified) | . | . | 6.8%
Cc1ncc([N+](=O)[O-])n1CC(O)CN1CCOCC1 (stereo unspecified) | . | . | 7.3%
COc1ccc(Cn2c(=O)[nH]c3cc(C(=O)N4CCN(c5cccc(Cl)c5)CC4)ccc3c2=O)cc1 | -11.1% | -11.5% | -2.7%
CCNC(=O)CCC/C=C\C[C@@H]1[C@@H](/C=C/C(O)CCc2ccccc2)[C@@H](O)C[C@@H]1O (stereo partly specified) | . | . | 4.3%
